Outcome and AC50 data for eight molecules are collected here from PubChem BioAssay (EPA / NIEHS).

Where “and” joins values, the source holds several entries; their conditions need not be identical. Equal entries are not always repeated. Records with an inconclusive call do not appear. Some compounds were tested as several samples or in several runs, with calls that do not always agree. Calls of active or inactive are those of the source. The calls were made as follows, unless noted: active = hit-call score of the fitted dose curve at least 0.9, where 1 is the maximum; inactive = score below 0.9.

Assay [1] in a line: ATG_RORE_CIS: Attagene CIS-FACTORIAL HepG2 Assay for human RAR-related Orphan Receptor Element (RORE) (AID 2282959). The settings on record: HepG2 Attagene cis-factorial RORE reporter, mRNA; actives raise or lower the signal. In a few lines: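 Transient MRTU transfection of human HepG2 liver cells (FuGene 6); 24 h compound exposure; TriZol RNA, oligo(dT) RT, PCR, FAM labeling, HpaI cut, CE fragment analysis. DMSO = negative control/baseline.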

The nature of assay [2]: ATG_Sox_CIS: Attagene CIS-FACTORIAL HepG2 Assay for human SRY-box transcription factor (SOX) (AID 2282960). As to conditions: HepG2 Attagene cis-factorial SOX reporter, mRNA; actives raise or lower the signal. Put shortly: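 Endogenous factor activity in human liver HepG2 cells carrying transfected cis-regulated reporter units. RNA taken 24 h post-dose, reverse-transcribed, PCR-amplified and sized by capillary electrophoresis. Gain or loss of signal fitted relative to DMSO.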

Assay [3] has as its target Transcription factor Sp1 (Homo sapiens) (UniProt P08047). In words: ATG_Sp1_CIS: Attagene CIS-FACTORIAL HepG2 Assay for human Specificity Protein 1 (Sp1) (AID 2282961). The settings on record: HepG2 Sp1 cis-reporter transcription, actives raise or lower the signal. In a few lines:
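Transient MRTU-transfected HepG2, 24 h compound exposure. Total RNA → oligo(dT) RT → PCR of reporter → 6-FAM primer extension → HpaI digest → CE. Endpoint fitted both directions vs DMSO.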

Assay [4] in a line: ATG_SREBP_CIS: Attagene CIS-FACTORIAL HepG2 Assay for human Sterol Regulatory Element Binding (SREBP) (AID 2282962). The settings on record: HepG2 Attagene cis-factorial SREBP reporter, mRNA; actives raise or lower the signal. Put shortly:
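In this cis-format assay, HepG2 liver cells express reporters controlled by promoter elements responsive to native transcription factors. Exposure lasts 24 h; reporter mRNA fluorescence from capillary electrophoresis gives the signal, fitted bidirectionally against DMSO.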

Assay [5] has as its target Signal transducer and activator of transcription 3 (Homo sapiens) (UniProt P40763). In words: ATG_STAT3_CIS: Attagene CIS-FACTORIAL HepG2 Assay for human Signal Transducer and Activator of Transcription 3 (STAT3) (AID 2282963). The settings on record: HepG2, Attagene cis-factorial STAT3 reporter transcription; actives raise or lower the signal. Put shortly:
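HepG2, MRTU-transfected, 24 h dosing. RNA → RT → PCR → FAM label → HpaI → CE. Bidirectional fit vs DMSO.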

Assay [6] is described as follows: ATG_TA_CIS: Attagene CIS-FACTORIAL HepG2 Assay for human TA Basal Promoter (AID 2282964). The settings on record: HepG2 Attagene CIS-factorial TA basal promoter reporter; actives raise or lower the signal. Put shortly: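 Background internal-marker endpoint from a 52-component HepG2 cis-reporter panel. Cells treated 24 h; reporter transcripts quantified via RT-PCR and CE fluorescence against DMSO baseline.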

The nature of assay [7]: ATG_TCF_b_cat_CIS: Attagene CIS-FACTORIAL HepG2 Assay for human T-Cell-Factor with beta-catenin (TCF/b-cat) (AID 2282965). The settings on record: HepG2 TCF/beta-catenin cis-reporter transcription, actives raise or lower the signal. Put shortly: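 Using capillary electrophoresis as the read-out, labelled reporter cDNA fragments from transiently transfected HepG2 were sized and quantified. Exposure lasted 24 hours; activity in either direction was referenced to DMSO.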

Assay [8] is described as follows: ATG_TAL_CIS: Attagene CIS-FACTORIAL HepG2 Assay for human TAL Basal Promoter (AID 2282966).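 Also: background control endpoint measuring basal TAL promoter reporter mRNA not a specific factor.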 As to conditions: HepG2 Attagene cis-factorial TAL promoter reporter; actives raise or lower the signal. Put shortly: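 HepG2, transient MRTU transfection, 24 h compound exposure; RNA → oligo(dT) RT → PCR → 6-FAM primer extension → HpaI digest → CE fluorescence. Bidirectional curve fit vs DMSO. Background-control readout.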

A short description of assay [9]: ATG_TGFb_CIS: Attagene CIS-FACTORIAL HepG2 Assay for human Transforming Growth Factor (TGF) (AID 2282967). The settings on record: HepG2 Attagene CIS TGFb reporter, mRNA transcription; actives raise or lower the signal. In a few lines:
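Liver HepG2 line, cis-factorial reporter panel, 24 h dosing. Quantitation: RT-PCR products labeled with 6-FAM, cut with HpaI, resolved by capillary electrophoresis; DMSO-referenced bidirectional analysis.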

The nature of assay [10]: ATG_VDRE_CIS: Attagene CIS-FACTORIAL HepG2 Assay for human Vitamin D Receptor Element (VDRE) (AID 2282968). As to conditions: HepG2 VDRE cis-reporter transcription, actives raise or lower the signal. In a few lines: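 Steps: transfect HepG2 with multiple reporter transcription units; dose chemicals 24 h; isolate RNA; RT-PCR; label with 6-FAM primer extension; HpaI digest; capillary electrophoresis. Curves fitted both directions against DMSO.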

In assay [11] the target is Nuclear receptor subfamily 1 group I member 3 (Homo sapiens) (UniProt Q14994). Description: ATG_CAR_TRANS: Attagene TRANS-FACTORIAL HepG2 Assay for human Constitutive Androstane Receptor (CAR) (AID 2282969; active = hit-call score of the fitted dose curve at least 0.9, where 1 is the maximum;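 also: activators raise reporter mRNA above DMSO so AC50 marks induction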). As to conditions: HepG2 Attagene TRANS-FACTORIAL CAR reporter. Put shortly:
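Steps: transient transfection of HepG2 with multiple GAL4-UAS reporter units; 24 h compound incubation; RNA isolation, RT-PCR, 6-FAM primer extension, HpaI digest; capillary electrophoresis. Gain-of-signal relative to DMSO negative control.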

Assay [12] concerns the target Estrogen receptor (Homo sapiens) (UniProt P03372). In words: ATG_ERa_TRANS: Attagene TRANS-FACTORIAL HepG2 Assay for human Estrogen Receptor alpha (ERa) (AID 2282970; active = hit-call score of the fitted dose curve at least 0.9, where 1 is the maximum). As to conditions: HepG2 Attagene TRANS ERa GAL4 reporter, mRNA. Put shortly:
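Reporter mRNA induction after 24 hours, detected by fluorescent RT-PCR and capillary electrophoresis, gives the read-out. Cells are HepG2 transiently transfected with GAL4-UAS reporter transcription units responding to chimeric NR-Gal4. Activity is taken as gain of signal over DMSO baseline.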

Assay [13] addresses X-box-binding protein 1 (Homo sapiens) (UniProt P17861). Description: ATG_Xbp1_CIS: Attagene CIS-FACTORIAL HepG2 Assay for human X-box Binding Protein 1 (XBP1) (AID 2282972). The settings on record: HepG2 XBP1 cis-element reporter, Attagene multiplex; actives raise or lower the signal. Put shortly:
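Changes in reporter transcript abundance, read by RT-PCR and capillary electrophoresis, reflect endogenous transcription factor activity. Transfected HepG2 cells received compound for 24 hours; DMSO defined baseline for bidirectional analysis.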

Assay [14] can be described thus: ATG_M_19_TRANS: Attagene TRANS-FACTORIAL HepG2 Assay for M19 Transcription Factor (Internal Marker) (AID 2282974; active = hit-call score of the fitted dose curve at least 0.9, where 1 is the maximum). The settings on record: HepG2 Attagene TRANS-FACTORIAL M19 internal marker reporter. Put shortly: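 Fluorescence of 6-FAM-labelled reporter cDNA fragments, separated by capillary electrophoresis, served as the readout. These derived from HepG2 cells carrying transfected GAL4-UAS reporter units after 24 h dosing, with DMSO as negative control.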

Assay [15] addresses Glucocorticoid receptor (Homo sapiens) (UniProt P04150). In words: ATG_GR_TRANS: Attagene TRANS-FACTORIAL HepG2 Assay for human Glucocorticoid Receptor (GR) (AID 2282978; active = hit-call score of the fitted dose curve at least 0.9, where 1 is the maximum;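 also: activators score as hits since higher reporter transcript over DMSO is fitted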). The settings on record: HepG2 Attagene TRANS GR reporter, mRNA transcription. Put shortly:
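Fluorescent capillary-electrophoresis quantitation of reporter mRNA is the readout, taken 24 h after dosing human HepG2 cells carrying transiently transfected GAL4-UAS reporter units activated by chimeric NR-GAL4 fusions; activity scored as induction over DMSO.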

The target of assay [16] is Bile acid receptor (Homo sapiens) (UniProt Q96RI1). In words: ATG_FXR_TRANS: Attagene TRANS-FACTORIAL HepG2 Assay for Farnesoid X Receptor (FXR) (AID 2282979; active = hit-call score of the fitted dose curve at least 0.9, where 1 is the maximum;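 also: hits raise reporter mRNA above DMSO so AC50 marks FXR activation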). The settings on record: HepG2 Attagene TRANS FXR-GAL4 reporter transcription. In a few lines:
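Read-out: fluorescent reporter transcripts quantified by capillary electrophoresis after RT-PCR of total RNA. Source cells were HepG2 transiently carrying chimeric NR-GAL4 plus GAL4-UAS reporter units, dosed 24 h. Activity fitted upward relative to DMSO baseline.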

Assay [17] in a line: ATG_GAL4_TRANS: Attagene TRANS-FACTORIAL HepG2 Assay for GAL4 (Internal Marker) (AID 2282976; active = hit-call score of the fitted dose curve at least 0.9, where 1 is the maximum). As to conditions: HepG2 Attagene TRANS GAL4 internal marker reporter. In a few lines: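 RT-PCR/capillary electrophoresis readout of reporter mRNA. HepG2, transient MRTU transfection (GAL4-UAS reporters), 24 h compound exposure. Background-control endpoint, positive direction vs DMSO baseline.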

Assay [18] deals with Steroid hormone receptor ERR1 (Homo sapiens) (UniProt P11474). In words: ATG_ERRa_TRANS: Attagene TRANS-FACTORIAL HepG2 Assay for human Estrogen-Related Receptor alpha (ERRa) (AID 2282971; active = hit-call score of the fitted dose curve at least 0.9, where 1 is the maximum). As to conditions: HepG2 Attagene TRANS reporter, ERRa transactivation. In a few lines:
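Transfected HepG2, 24 h dosing, ERRa-Gal4 chimera driving GAL4-UAS reporter. Readout: reporter mRNA via RT-PCR plus capillary electrophoresis (fluorescence). Positive direction vs DMSO control.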

Assay [19] concerns the target Estrogen-related receptor gamma (Homo sapiens) (UniProt P62508). Description: ATG_ERRg_TRANS: Attagene TRANS-FACTORIAL HepG2 Assay for human Estrogen-Related Receptor gamma (ERRg) (AID 2282977; active = hit-call score of the fitted dose curve at least 0.9, where 1 is the maximum;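 also: hits increase reporter signal over DMSO so potencies reflect activators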). As to conditions: HepG2 Attagene TRANS reporter, ERRg transactivation. Put shortly: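 Induction of reporter transcripts through a chimeric NR-Gal4 protein is quantified in transfected human HepG2 liver cells after 24 h chemical exposure, using RT-PCR with capillary electrophoresis detection and DMSO as baseline.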

Sequence of Signal transducer and activator of transcription 3 (Homo sapiens) (P40763 whole entry, looked up): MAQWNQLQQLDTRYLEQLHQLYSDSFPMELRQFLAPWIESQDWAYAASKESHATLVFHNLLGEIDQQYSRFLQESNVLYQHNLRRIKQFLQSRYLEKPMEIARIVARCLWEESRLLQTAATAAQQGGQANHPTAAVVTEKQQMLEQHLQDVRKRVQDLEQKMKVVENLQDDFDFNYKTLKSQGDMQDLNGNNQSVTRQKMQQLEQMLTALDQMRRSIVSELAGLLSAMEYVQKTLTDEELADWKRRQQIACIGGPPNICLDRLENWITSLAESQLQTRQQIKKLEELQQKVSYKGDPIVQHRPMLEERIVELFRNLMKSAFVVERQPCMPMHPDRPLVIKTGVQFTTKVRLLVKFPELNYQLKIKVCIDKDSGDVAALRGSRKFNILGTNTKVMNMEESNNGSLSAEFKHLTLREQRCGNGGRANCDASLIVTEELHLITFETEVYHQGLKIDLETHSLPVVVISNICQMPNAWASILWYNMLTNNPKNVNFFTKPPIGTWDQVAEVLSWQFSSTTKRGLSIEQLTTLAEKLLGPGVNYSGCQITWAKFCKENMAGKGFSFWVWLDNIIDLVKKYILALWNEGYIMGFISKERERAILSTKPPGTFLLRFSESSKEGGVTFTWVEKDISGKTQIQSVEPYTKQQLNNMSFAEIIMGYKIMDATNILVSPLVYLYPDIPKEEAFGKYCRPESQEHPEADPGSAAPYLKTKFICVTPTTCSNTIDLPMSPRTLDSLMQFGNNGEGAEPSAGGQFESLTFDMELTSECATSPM
Sequence of Bile acid receptor (Homo sapiens) (Q96RI1 whole entry, looked up, the tested form may be a part): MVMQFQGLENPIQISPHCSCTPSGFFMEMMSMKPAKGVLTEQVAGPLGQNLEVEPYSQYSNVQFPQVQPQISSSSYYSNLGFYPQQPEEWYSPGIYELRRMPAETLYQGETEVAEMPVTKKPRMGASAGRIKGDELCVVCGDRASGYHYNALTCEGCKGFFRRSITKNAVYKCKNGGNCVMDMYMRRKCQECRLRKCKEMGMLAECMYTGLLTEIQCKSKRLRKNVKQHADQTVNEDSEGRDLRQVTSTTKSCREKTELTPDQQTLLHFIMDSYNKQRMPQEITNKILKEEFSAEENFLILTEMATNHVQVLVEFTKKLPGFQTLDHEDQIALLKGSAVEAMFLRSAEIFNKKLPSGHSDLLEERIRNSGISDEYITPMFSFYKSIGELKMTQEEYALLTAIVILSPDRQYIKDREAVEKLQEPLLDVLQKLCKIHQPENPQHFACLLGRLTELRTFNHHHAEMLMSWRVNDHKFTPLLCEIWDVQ
Sequence of Glucocorticoid receptor (Homo sapiens) (P04150 whole entry, looked up, the tested form may be a part): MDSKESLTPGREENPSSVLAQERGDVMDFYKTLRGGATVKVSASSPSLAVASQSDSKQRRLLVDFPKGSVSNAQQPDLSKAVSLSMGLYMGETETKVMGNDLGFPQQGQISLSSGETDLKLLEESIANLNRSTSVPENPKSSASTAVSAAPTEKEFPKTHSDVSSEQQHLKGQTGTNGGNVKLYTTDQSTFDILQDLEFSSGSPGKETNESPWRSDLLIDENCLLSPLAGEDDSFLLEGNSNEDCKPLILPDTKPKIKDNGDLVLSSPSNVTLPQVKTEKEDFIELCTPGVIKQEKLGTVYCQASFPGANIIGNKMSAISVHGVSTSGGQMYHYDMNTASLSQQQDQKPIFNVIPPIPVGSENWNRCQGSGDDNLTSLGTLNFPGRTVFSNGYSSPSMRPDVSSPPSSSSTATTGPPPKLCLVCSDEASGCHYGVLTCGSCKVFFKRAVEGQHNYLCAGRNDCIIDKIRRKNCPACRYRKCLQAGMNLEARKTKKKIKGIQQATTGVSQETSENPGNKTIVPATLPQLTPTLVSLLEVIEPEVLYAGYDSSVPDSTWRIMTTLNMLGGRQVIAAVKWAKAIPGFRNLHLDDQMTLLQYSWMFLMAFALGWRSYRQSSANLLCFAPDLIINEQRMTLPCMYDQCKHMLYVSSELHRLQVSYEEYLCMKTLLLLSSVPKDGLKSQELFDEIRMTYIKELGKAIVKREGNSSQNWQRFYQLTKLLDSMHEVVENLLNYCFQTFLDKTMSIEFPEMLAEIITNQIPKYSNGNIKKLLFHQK
Sequence of X-box-binding protein 1 (Homo sapiens) (P17861 whole entry, looked up): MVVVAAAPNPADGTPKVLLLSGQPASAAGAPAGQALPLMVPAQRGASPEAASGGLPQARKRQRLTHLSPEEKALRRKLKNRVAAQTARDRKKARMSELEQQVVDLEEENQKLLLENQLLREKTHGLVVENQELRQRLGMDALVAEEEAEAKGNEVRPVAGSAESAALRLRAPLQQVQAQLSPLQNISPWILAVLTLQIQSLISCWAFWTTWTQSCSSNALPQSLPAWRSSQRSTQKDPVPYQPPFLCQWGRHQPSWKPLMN
Sequence of Estrogen receptor (Homo sapiens) (P03372 whole entry, looked up, the tested form may be a part): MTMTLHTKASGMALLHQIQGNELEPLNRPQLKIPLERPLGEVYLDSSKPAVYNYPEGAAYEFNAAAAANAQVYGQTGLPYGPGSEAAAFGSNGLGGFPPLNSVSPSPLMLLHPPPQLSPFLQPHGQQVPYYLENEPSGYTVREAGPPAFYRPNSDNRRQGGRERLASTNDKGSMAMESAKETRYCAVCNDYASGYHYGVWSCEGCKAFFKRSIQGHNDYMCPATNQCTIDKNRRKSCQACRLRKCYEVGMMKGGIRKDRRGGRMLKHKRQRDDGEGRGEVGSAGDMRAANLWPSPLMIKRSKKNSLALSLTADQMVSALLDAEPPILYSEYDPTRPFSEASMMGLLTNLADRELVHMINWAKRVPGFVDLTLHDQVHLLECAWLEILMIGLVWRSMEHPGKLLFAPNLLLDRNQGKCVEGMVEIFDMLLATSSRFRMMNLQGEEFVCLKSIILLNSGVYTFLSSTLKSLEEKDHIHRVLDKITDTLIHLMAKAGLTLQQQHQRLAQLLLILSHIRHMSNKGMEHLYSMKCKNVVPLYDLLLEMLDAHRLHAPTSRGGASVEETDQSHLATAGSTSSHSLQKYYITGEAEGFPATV
Sequence of Nuclear receptor subfamily 1 group I member 3 (Homo sapiens) (Q14994 whole entry, looked up, the tested form may be a part): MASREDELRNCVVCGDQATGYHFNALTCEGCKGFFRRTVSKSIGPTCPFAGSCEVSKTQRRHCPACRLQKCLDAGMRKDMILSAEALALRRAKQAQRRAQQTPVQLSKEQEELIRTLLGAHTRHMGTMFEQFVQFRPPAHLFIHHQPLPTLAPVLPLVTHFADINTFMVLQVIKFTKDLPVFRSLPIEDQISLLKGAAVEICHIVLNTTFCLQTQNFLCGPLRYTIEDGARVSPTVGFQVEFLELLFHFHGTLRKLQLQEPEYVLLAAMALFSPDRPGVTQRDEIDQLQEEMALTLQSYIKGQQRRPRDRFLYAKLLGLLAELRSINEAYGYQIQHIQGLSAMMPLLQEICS
Sequence of Transcription factor Sp1 (Homo sapiens) (P08047 whole entry, looked up): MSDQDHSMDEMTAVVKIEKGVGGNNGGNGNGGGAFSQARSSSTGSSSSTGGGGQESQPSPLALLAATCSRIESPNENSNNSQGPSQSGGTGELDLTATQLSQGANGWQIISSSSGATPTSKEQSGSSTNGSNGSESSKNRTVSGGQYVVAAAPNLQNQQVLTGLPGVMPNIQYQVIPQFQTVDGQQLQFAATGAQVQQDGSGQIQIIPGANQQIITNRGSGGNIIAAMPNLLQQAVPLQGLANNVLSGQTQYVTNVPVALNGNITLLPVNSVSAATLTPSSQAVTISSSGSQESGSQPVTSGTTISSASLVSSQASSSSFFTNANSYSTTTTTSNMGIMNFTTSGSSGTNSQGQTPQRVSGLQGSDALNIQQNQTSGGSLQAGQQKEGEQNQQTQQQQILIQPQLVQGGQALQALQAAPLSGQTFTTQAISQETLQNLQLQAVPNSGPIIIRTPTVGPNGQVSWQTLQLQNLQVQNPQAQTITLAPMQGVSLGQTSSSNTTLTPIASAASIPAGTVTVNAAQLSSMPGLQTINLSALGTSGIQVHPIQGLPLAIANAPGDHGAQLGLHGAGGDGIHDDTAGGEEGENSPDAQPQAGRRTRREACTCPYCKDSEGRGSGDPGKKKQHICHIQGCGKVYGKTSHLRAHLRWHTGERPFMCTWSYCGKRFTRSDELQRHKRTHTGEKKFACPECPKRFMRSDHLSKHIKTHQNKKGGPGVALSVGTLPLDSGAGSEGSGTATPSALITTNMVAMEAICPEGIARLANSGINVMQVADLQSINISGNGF
Sequence of Estrogen-related receptor gamma (Homo sapiens) (P62508 whole entry, looked up, the tested form may be a part): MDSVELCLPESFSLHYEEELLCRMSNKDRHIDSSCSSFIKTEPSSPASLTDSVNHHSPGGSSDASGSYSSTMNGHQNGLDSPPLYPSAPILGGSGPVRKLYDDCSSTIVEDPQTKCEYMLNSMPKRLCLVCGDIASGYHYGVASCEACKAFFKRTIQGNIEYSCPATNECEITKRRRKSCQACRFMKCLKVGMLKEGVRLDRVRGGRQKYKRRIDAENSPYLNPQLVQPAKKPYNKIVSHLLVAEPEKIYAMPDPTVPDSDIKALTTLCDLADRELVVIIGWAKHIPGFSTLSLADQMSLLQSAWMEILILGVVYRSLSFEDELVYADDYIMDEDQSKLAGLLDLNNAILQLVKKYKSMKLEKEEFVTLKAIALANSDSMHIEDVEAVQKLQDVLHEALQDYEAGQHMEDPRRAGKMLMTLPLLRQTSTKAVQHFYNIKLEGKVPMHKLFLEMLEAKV
Sequence of Steroid hormone receptor ERR1 (Homo sapiens) (P11474 whole entry, looked up, the tested form may be a part): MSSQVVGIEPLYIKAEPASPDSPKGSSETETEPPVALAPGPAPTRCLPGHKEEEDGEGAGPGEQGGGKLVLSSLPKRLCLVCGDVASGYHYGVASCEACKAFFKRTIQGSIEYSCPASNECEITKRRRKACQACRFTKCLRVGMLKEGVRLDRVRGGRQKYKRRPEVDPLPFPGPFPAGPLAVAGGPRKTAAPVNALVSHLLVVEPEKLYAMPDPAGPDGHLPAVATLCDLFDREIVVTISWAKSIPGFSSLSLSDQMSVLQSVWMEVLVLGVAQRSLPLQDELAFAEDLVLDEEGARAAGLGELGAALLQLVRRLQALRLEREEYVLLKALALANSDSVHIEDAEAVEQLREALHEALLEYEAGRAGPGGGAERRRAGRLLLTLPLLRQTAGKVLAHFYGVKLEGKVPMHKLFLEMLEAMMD

Turning to `Cc1ccc(N)cc1Cl`, the result in [1], in assay [2], in [3], in assay [4], in [5] and in [6] was inactive. The outcome in [7], in [8], in assay [9], in assay [10], in [11] and in assay [12] was inactive. For the same molecule, in assay [13], the molecule was called inactive.

For orientation: AC50 means the concentration giving half of the maximal activity seen. As to `CC(C)(C)CC(C)(C)c1ccc(O)cc1`, the result in assay [1], in [2], in [3], in assay [4], in assay [5] and in assay [6] was inactive. Also, the molecule was called inactive in [7], in [8], in assay [9], in assay [10], in [13] and in assay [14]. Moreover, the call in assay [15] and in assay [16] was inactive. Besides, the AC50 in [4] is 14.1 µM (active); in [7], 18.2 µM (active); in assay [10] it was 3.28 µM (active) and 14.2 µM (active).

For `CCC1(c2ccc(N)cc2)CCC(=O)NC1=O` (centres undefined), the outcome in assay [1], in assay [2], in assay [3], in [4], in assay [5] and in assay [7] was inactive. Besides, the call in assay [8], in assay [9], in assay [10], in assay [12], in assay [13] and in assay [17] was inactive. Besides, the molecule was called inactive in assay [16].

With `O=C(O)Cc1ccccc1`, the molecule was called inactive in [1], in assay [2], in assay [3], in assay [4], in assay [6] and in assay [7]. The outcome in assay [9], in assay [10], in [11], in assay [12], in assay [13] and in [14] was inactive. Besides, the molecule was called inactive in [16].

As to `C=C(C)C#N`, the result in assay [1], in assay [2], in assay [3], in assay [4], in assay [5] and in assay [6] was inactive. Moreover, the molecule was called inactive in assay [7], in [8], in assay [9], in [10], in assay [12] and in [13]. In addition, the outcome in assay [14], in [17] and in assay [16] was inactive.

As for `O=C(OC1CCCCC1)c1ccccc1C(=O)OC1CCCCC1`, the AC50 was 8.39 µM (active) in [1], 62.1 µM (active) in assay [9], 2.82 µM (active) in [10] and 3.1 µM (active) in assay [12]. For the same molecule, the molecule was called inactive in assay [3], in assay [4], in [5], in [7], in [8] and in assay [13]. Besides, the outcome in assay [15] and in assay [16] was inactive.

As for `C[C@]12CCC(=O)C[C@@H]1CC[C@@H]1[C@@H]2CC[C@]2(C)[C@@H](O)CC[C@@H]12`, the AC50 is 42.3 µM (active) in [1]; 26 µM (active) and 23 µM (active) in [4]; 24.6 µM (active) and 23.6 µM (active) in assay [7]; 123 µM (active) and 99.6 µM (active) in assay [9]; 33 µM (active) and 17.9 µM (active) and 23.4 µM (active) in assay [10]. For the same molecule, the molecule was classed as inactive in [1], in [2], in assay [3], in assay [4], in assay [5] and in assay [6]. The molecule was called inactive in assay [7], in assay [8], in [9], in [10], in assay [18] and in assay [13]. In assay [14], the molecule was classed as inactive.

On to `CC(C)C1CCC(Cc2ccc(Cl)cc2)C1(O)Cn1cncn1` (centres undefined), for which the call in [1], in [2], in assay [3], in [4], in assay [5] and in [6] was inactive. For the same molecule, the outcome in [7], in assay [8], in assay [9], in assay [11], in [12] and in [13] was inactive. Besides, the molecule was classed as inactive in assay [14], in assay [17], in assay [19], in assay [15] and in [16]. The AC50 in [10] was 4.62 µM (active).
